Experimental data as given in PubChem BioAssay (NCATS).
Results filed as inconclusive are left out. Activity calls are given as the source filed them. Calls follow the shape of the dose curve; as a rule, active = well fitted curve in the direction sought with a large enough effect; inconclusive = small, poorly fitted or top-dose-only effect, or another doubt; inactive = no such curve, though single readings can be large; an effect the other way counts as inactive or inconclusive.

Key:
MCC-13 = test: qHTS assay to identify novel small-molecules to repurpose for Merkel cell carcinoma treatment (AID 1296009); settings: MCC and control cell lines, CellTiter-Glo viability, 72 h; series mostly up to 46 µM; also: nearly all actives have a fitted effect of over 60% in size
In short: (§1)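 Dose-response viability screen; 72 hr exposure at 37 degree celsius; CellTiter-Glo added, 10 min room temperature, luminescence read; RLUs scaled between no-cell and DMSO wells.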

UISO = test: as above; settings: MCC and control cell lines, CellTiter-Glo viability, 72 h; series mostly up to 46 µM
In short: as §1

MCC-26 = test: as above; settings: MCC and control cell lines, CellTiter-Glo viability, 72 h; series mostly up to 46 µM
In short: as §1

MKL-1 = test: as above; settings: MCC and control cell lines, CellTiter-Glo viability, 72 h; series mostly up to 46 µM
In short: as §1

MKL-2 = test: as above; settings: MCC and control cell lines, CellTiter-Glo viability, 72 h; series mostly up to 46 µM
In short: as §1

C33A = test: Primary qHTS to identify gynecologic anti-cancer compounds using libraries of approved drugs and bioactive compounds (AID 1345084); settings: Gynecologic cancer cell panel viability, ATPlite luminescence, 48 h; series mostly up to 57.5 µM; also: nearly all actives have a fitted effect of over 55% in size
In short: (§2)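 Luminescence from the ATPlite ATP-monitoring reagent indicates viable cell number; lower signal means cytotoxicity. Cells received compound 16 h after seeding and were exposed for 48 h across five concentrations.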

CAOV3 = test: as above; settings: Gynecologic cancer cell panel viability, ATPlite luminescence, 48 h; series mostly up to 57.5 µM
In short: as §2

CASKI = test: as above; settings: Gynecologic cancer cell panel viability, ATPlite luminescence, 48 h; series mostly up to 57.5 µM
In short: as §2

HeLa = test: as above; settings: Gynecologic cancer cell panel viability, ATPlite luminescence, 48 h; series mostly up to 57.5 µM
In short: as §2

OV90 = test: as above; settings: Gynecologic cancer cell panel viability, ATPlite luminescence, 48 h; series mostly up to 57.5 µM
In short: as §2

PA-1 = test: as above; settings: Gynecologic cancer cell panel viability, ATPlite luminescence, 48 h; series mostly up to 57.5 µM
In short: as §2

Tov-21-G = test: as above; settings: Gynecologic cancer cell panel viability, ATPlite luminescence, 48 h; series mostly up to 57.5 µM
In short: as §2

Tov112D = test: as above; settings: Gynecologic cancer cell panel viability, ATPlite luminescence, 48 h; series mostly up to 57.5 µM
In short: as §2

WaGa = test: qHTS assay to identify novel small-molecules to repurpose for Merkel cell carcinoma treatment (AID 1296009); settings: MCC and control cell lines, CellTiter-Glo viability, 72 h; series mostly up to 46 µM; also: nearly all actives have a fitted effect of over 60% in size
In short: as §1

Es-2 = test: Primary qHTS to identify gynecologic anti-cancer compounds using libraries of approved drugs and bioactive compounds (AID 1345084); settings: Gynecologic cancer cell panel viability, ATPlite luminescence, 48 h; series mostly up to 57.5 µM; also: nearly all actives have a fitted effect of over 55% in size
In short: as §2

Hek293T = test: as above; settings: Gynecologic cancer cell panel viability, ATPlite luminescence, 48 h, control line for the selectivity index; series mostly up to 57.5 µM
In short: as §2

JEG-3 = test: as above; settings: Gynecologic cancer cell panel viability, ATPlite luminescence, 48 h; series mostly up to 57.5 µM
In short: as §2

SKOV3 = test: as above; settings: Gynecologic cancer cell panel viability, ATPlite luminescence, 48 h; series mostly up to 57.5 µM
In short: as §2

Measured: Potency
Potency is read from the fitted curve at half-maximal effect.

CN(C)CCN(C)C(=O)c1ccc(NC(=O)Nc2ccc(-c3nc(N4CCOCC4)c4ccn(CC(F)(F)F)c4n3)cc2)cc1
active: UISO 105 nM
inactive: MCC-13

COc1ccc(-c2ccc3ncc4c(c3c2)n(-c2ccc(N3CCNCC3)c(C(F)(F)F)c2)c(=O)n4C)cn1
active: MCC-26 372 nM | MKL-1 29.6 nM | MKL-2 0.0418 µM | UISO 23.5 nM | C33A 11.2 µM | CAOV3 2.51 µM | CASKI 794 nM | HeLa 1.12 µM | OV90 31.6 µM | PA-1 316 nM | Tov-21-G 35.5 µM | Tov112D 15.8 µM

Cc1cccc(Nc2nc(N[C@@H]3CCCC[C@H]3N)ncc2C(N)=O)c1
inactive: MCC-13 | MKL-2 | UISO | WaGa

COc1cc2nc(-c3cc(F)ccc3O)nc(N[C@@H]3CNC[C@@H]3C(C)(C)O)c2cc1OC
active: MCC-13 20.9 µM | MKL-2 9.35 µM

O=C(c1ccc(C=Cc2n[nH]c3ccccc23)cc1)N1CCNCC1
inactive: MCC-13 | MKL-2

O=C(Nc1ccc(OC(F)(F)F)cc1)c1sccc1NCc1ccnc2ccccc12
not listed: UISO | MCC-26 | MKL-1 | MKL-2 | OV90 | PA-1 | WaGa
inactive: all other assays above
